# Records with an inconclusive call do not appear. Values without a mark were called inactive. Activity calls are given as the source filed them. The call rests on the fitted dose curve; in most records, active means well fitted activation curve with a large enough effect; inconclusive means small, poorly fitted or top-dose-only effect; inactive means no such curve, though single readings can be large or run the other way.
# Molecular target: Relaxin receptor 1 (Homo sapiens) (UniProt Q9HBX9)
# Assay: qHTS Assay for Agonists of the Relaxin Receptor RXFP1: THP1 Hit Validation; further: nearly all actives have a fitted effect of over 60% in size;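 on activation: 0% = buffer alone basal and 100% = 29 nM porcine relaxin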
# Details: THP1-RXFP1 cells, cAMP TR-FRET, 30 min; series mostly up to 115 µM; activation: at the top concentration
# Summary of the method: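 EC50s come from Hill-equation fits of data normalized between buffer (basal) and 29 nM porcine relaxin (100%). cAMP was measured by competitive TR-FRET in lysates of RXFP1-transfected THP1 cells after 30 min compound exposure, with Ro 20174 present.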
# Potency means the concentration at half of the fitted maximal effect.
# Chain of Relaxin receptor 1 (Homo sapiens) (Q9HBX9 whole entry, looked up): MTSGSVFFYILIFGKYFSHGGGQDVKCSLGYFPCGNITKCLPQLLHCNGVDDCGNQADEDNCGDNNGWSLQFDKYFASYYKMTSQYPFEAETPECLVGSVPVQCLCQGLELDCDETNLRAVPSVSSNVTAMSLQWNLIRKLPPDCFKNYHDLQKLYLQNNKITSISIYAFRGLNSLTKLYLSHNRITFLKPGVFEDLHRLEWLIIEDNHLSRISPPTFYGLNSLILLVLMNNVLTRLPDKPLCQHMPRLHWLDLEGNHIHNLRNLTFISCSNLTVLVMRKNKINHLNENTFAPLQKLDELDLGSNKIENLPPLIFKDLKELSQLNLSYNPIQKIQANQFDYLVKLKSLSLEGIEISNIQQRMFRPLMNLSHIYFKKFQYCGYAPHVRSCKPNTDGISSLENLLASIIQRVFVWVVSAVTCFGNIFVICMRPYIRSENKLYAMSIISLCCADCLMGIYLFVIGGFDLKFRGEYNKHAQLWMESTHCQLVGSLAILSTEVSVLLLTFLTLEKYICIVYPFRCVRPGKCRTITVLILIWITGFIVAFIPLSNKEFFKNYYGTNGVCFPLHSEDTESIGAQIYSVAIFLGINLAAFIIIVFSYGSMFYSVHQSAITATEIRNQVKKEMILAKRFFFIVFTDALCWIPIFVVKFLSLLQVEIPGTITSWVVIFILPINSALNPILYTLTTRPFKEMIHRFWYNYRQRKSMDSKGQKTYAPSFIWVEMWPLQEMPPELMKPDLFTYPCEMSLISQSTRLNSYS
SMILES,Potency,activation
CC(=O)c1c(C)[nH]c(C(=O)OCc2cc(=O)n3cc(Br)ccc3n2)c1C,8.68 µM (active),–
c1ccc(-c2nnc(-c3ccccn3)c(-c3ccccn3)n2)nc1,–,-1.89%
CCOC(=O)CNC(=O)CSc1ccc2nnc(-c3cccnc3)n2n1,–,-30.1%
O=c1oc2cc(O)c(Cl)cc2c2ccccc12,8.68 µM (active),–
COc1ccc(Nc2ncc(C#N)c(N)n2)c(OC)c1,–,-8.23%
O=C(Nc1ccccc1C(=O)N1CCNCC1)c1ccco1,–,-2.55% [at 125 µM]
Nc1cc2ccncc2c2ccccc12,–,-2.54%
COc1ccc(CN2C(=O)c3cccnc3C2=O)cc1S(=O)(=O)NC1CCCCC1,19.5 µM (active),–
NC(=S)c1cc2ccc(O)cc2oc1=O,4.88 µM (active),–
CC1C/C(=N\NC(N)=S)c2cc(Cl)ccc2S1 (centres undefined),–,4.17%
O=C(Nc1ccccc1C(=O)NCc1ccc(Cl)cc1)c1ccco1,–,10.3% [at 125 µM]
COC(=O)Cn1cnc2c(C#N)c3n(c2c1=O)CCCC3,24.5 µM (active),–
CCN(CC)S(=O)(=O)c1ccc(C)c(NC(=O)Cn2cnc3cc([N+](=O)[O-])ccc3c2=O)c1,12.3 µM (active),–
Cc1cccc2cc(C#N)c(SCC(=O)NCc3cccs3)nc12,19.4 µM (active),–
O=C(O)CNC(=O)c1ccccc1NC(=O)c1ccco1,–,-4.65% [at 125 µM]
O=C(Nc1ccccc1C(=O)Nc1ccccc1)c1ccco1,–,11.7% [at 125 µM]
O=C(Nc1ccccc1C(=O)NCCc1ccccc1)c1ccco1,–,3.22% [at 125 µM]
CCOC(=O)CNC(=O)CSc1nc2c(C)cccc2cc1CC,19.4 µM (active),–
CC1(C)Cc2nc3sc4c(SCC(=O)NC(c5ccccc5)c5ccccc5)ncnc4c3cc2CO1,3.88 µM (active),–
CC1(C)O[C@@H]2[C@H](O1)[C@@H](COS(=O)(=O)O)O[C@H]2n1cnc2c(N)ncnc21,5.48 µM (active),–

SMILES,Potency,activation
CN(C)c1ccc(C(=S)N2CCN(S(=O)(=O)c3ccccc3)CC2)cc1,–,-2.5%
COc1cccc(CNC(=O)c2ccc(CS(=O)Cc3ccc(C)cc3)o2)c1 (centres undefined),–,2.75% [at 43.1 µM]
Cn1c(=O)c(C(=O)COc2ccc(C#N)cc2)c(N)n(Cc2ccccc2)c1=O,8.7 µM (active),–
O=C(Nc1ccccc1C(=O)N1CCOCC1)c1ccco1,–,3.58% [at 125 µM]
CC(=O)C1C(c2ccccc2)c2c(noc2C)CC1(C)O (centres undefined),–,3.3%
CCOC(=O)c1sc(NC(=O)CCc2ccc(OC)cc2)nc1C,17.3 µM (active),–
CCC(Sc1ccc2nnc(-c3cccnc3)n2n1)C(=O)OC (centres undefined),19.4 µM (active),–
COc1ccc(/C=C2/SC(=O)N(CCC(=O)Nc3ccc(C)cc3)C2=O)cc1OC,–,-92.9%
Brc1ccc(-c2nn3c(-c4ccco4)nnc3s2)o1,17.3 µM (active),–
O=C(O)c1cccc(CSc2nnc(Cc3ccccc3)o2)c1,–,6.08% [at 43.1 µM]
CCNc1nc(NCC)nc(N(C)/N=C/c2ccco2)n1,–,-2.12%
Nc1nnc(CC(=O)N/N=C/c2ccc(-c3ccc(Cl)cc3Cl)o2)s1,–,4.21%
Cc1ccc(CN(C)C(=O)c2ccccc2NC(=O)c2ccccc2)o1,–,6.8% [at 125 µM]
O=C(Nc1ccccc1C(=O)NCCN1CCOCC1)c1ccco1,–,10.5% [at 125 µM]
Cc1cc(C)c(C(=O)CSc2n[nH]c(=O)n2C2CC2)cc1C,–,-3.41%
Cc1cc2nc3ccc(=[N+](C)C)cc-3sc2cc1N,–,-52.7%
O=C(O)c1ccc(CN2C(=O)c3ccc(C(=O)O)cc3C2=O)cc1,–,-0.984%
C=CCNc1ncnc2c1ncn2C1OC(CO)C(O)C1O (centres undefined),–,-48.9%
Cc1ccc(-n2c(=S)[nH]c3sc4c(c3c2=O)CCC4)cc1,8.68 µM (active),–

# From PubChem BioAssay AID492949 (National Center for Advancing Translational Sciences (NCATS), 2010)
